Hit rate of the full screen: of about 2,000 compounds, about 80 (4%) were called active. These entries were drawn from the full list. Unmarked numbers belong to inactive results.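 The calls were made as follows: active = aptamer displacement above 40%, near three times the noise of non-fluorescent compounds, on plates passing quality checks; inactive = the rest.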
Biological target: Beta-adrenergic receptor kinase 1 (Homo sapiens) (UniProt P25098)
Assay: RNA aptamer-GRK2 binding blockers – biochemical, cherry pick 1, bead flow cytometry, confirmation (AID 504451);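 also: negative values mostly reflect intrinsic compound fluorescence rather than true enhancement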
Conditions: bead-bound GRK2, FAM-aptamer displacement, at 10 µM, hits give high values

Sequence of Beta-adrenergic receptor kinase 1 (Homo sapiens) (P25098 whole entry, looked up): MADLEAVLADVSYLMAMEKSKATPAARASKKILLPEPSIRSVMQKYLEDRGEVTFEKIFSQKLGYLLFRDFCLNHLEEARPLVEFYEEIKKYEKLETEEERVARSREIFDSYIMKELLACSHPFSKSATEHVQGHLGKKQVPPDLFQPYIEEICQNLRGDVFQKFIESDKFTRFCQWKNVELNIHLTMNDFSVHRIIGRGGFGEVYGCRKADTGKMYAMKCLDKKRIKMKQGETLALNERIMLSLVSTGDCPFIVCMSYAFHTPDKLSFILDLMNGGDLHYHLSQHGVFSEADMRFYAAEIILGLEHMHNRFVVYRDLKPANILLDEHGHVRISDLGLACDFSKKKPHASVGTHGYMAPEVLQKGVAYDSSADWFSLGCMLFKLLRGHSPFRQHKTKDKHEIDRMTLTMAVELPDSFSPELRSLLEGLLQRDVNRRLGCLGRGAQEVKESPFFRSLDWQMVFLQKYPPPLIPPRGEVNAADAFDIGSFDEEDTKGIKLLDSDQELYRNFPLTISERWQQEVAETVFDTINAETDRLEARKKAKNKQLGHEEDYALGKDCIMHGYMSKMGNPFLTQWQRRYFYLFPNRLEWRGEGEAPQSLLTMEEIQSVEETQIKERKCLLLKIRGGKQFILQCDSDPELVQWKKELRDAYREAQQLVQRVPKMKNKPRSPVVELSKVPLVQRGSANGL

Compound	aptamer displacement
Cc1ccc(-c2nn(-c3ccccc3)cc2/C=C2\SC(=S)N(CCCCCC(=O)O)C2=O)o1	-4.86%
O=C(NCc1ccccc1Cl)c1ccc2c(=O)n(CC3CCCO3)c(=S)[nH]c2c1 (centres undefined)	-1.07%
O=C(Oc1ccc(Br)cc1)c1cccnc1	-1.31%
Cc1cc(/C=C2\SC(=O)N(C)C2=O)c(C)n1-c1cccc(C(=O)O)c1	10.9%
CCN1/C(=C\c2ccc3ccccc3[n+]2CC)Sc2cc(C)ccc21	75.6% (active)
CCOC(=O)C(C)n1cnc2scc(-c3ccc(C)c(C)c3)c2c1=O (centres undefined)	0.17%
O=S(=O)(Nc1ccc(-c2ccc(N3CCOCC3)nn2)cc1)c1cc(Cl)ccc1Cl	1.37%
O=C(NNc1ncnc2c1cnn2-c1ccccc1)c1ccco1	-5.21%
Cc1ccccc1-c1nnn(CC(=O)c2ccc(S(=O)(=O)N3CCCC3)cc2)n1	-1.24%
O=C(c1ccc(Cl)cc1)c1ccc(OCC(O)CN2CCCCC2)cc1 (centres undefined)	-0.78%
Cc1ccccc1CN1CCN(CC(=O)NCc2ccccn2)C1=O	0.03%
COc1ccc(Nc2nc(-c3cccnc3)nc3ccccc23)cn1	4.02%
O=C(NCC12CC3CC(C1)CC(CNC(=O)N1CCCC1)(C3)C2)N1CCCC1	-0.31%
CC(C)Cn1c(CN(Cc2ccccc2)Cc2ccccc2)nc2c1c(=O)n(C)c(=O)n2C	0.47%
O=C(NCc1ccccc1)c1cccc(NC(=O)C2CCCCC2)c1	0.14%
O=C(COc1ccccc1)NCCc1nc2ccccc2[nH]1	22.4%
Cc1cccc(NC(=O)C2CCCN(C(=O)NCc3ccccc3)C2)c1C (centres undefined)	-2.02%
COc1ccc(C(=O)NCCNc2ccc([N+](=O)[O-])cn2)cc1	-0.48%
CCN1/C(=C/c2ccc3ccc(C)cc3[n+]2CC)Sc2ccccc21	65.9% (active)
CSc1ccc(/C=C2\NC(=O)NC2=O)cc1	-11.5%
CCCc1nc2ccccc2c(=O)n1NC(=O)c1c(O)c2ccccc2[nH]c1=O	-0.69%
Cc1ccc(S(=O)(=O)CCC(=O)Nc2nnc(CC(C)C)s2)cc1	2.47%
CCC(=C/c1sc2ccc3ccccc3c2[n+]1C)/C=C1\Sc2ccc3ccccc3c2N1C	101% (active)
COC(=O)c1ccc(C)c(NC(=O)C2CC(=O)N(C3CCCC(C)C3C)C2)c1 (centres undefined)	-1.41%
NC(=O)C1CCN(C(=O)c2ccc3c(=O)n(Cc4cccc(Br)c4)c(=S)[nH]c3c2)CC1	2.04%
CCCCn1nc(C(=O)OCC(=O)Nc2sccc2C(N)=O)c2ccccc2c1=O	-3.95%
CNS(=O)(=O)c1cccc(C(=O)NCC2CCCCC2)c1	3.13%

Compound	aptamer displacement
COc1cc(C(=O)NCc2ccc3c(c2)cc(C)n3C)cc(OC)c1OC	0.16%
CN(CC(=O)Nc1ccc(N2CCOCC2)cc1)CC(=O)Nc1ccccc1[N+](=O)[O-]	-1.83%
CSc1nc2ccccc2c(=O)n1Cc1ccc(F)cc1	1.65%
O=C(NC(=O)c1cc(OCC(F)(F)F)ccc1OCC(F)(F)F)Nc1ccccc1	2.33%
Cc1nc(Nc2ccccc2F)c2nnn(Cc3ccccc3Cl)c2n1	0.75%
Cc1nc(C(=O)NCc2ccccc2)sc1C1(C)CC(c2cccnc2)=NO1 (centres undefined)	-1.29%
Cc1cc2cc(CNC(=O)c3cccs3)ccc2[nH]1	11.7%
CCOC(=O)C1CCCN(Cc2nc(N)nc(Nc3ccc(C)cc3)n2)C1 (centres undefined)	0.86%
Cc1ccc(N2C(=O)C3N=NN(CC(=O)N4N=C(c5cccc6ccccc56)CC4c4ccccc4)C3C2=O)cc1 (centres undefined)	-6.3%
CC(NC(=O)C1CCCN(S(=O)(=O)c2ccc(-n3cnnn3)cc2)C1)c1ccc(F)cc1 (centres undefined)	1.56%
Nc1ccc2nc3c(=O)[nH]c(=S)[nH]c3nc2c1	33%
O=c1[nH]c(SCc2ccccc2)nnc1-c1ccccc1	-4.45%
Cn1c(=O)[nH]c(=O)c2c1nc(N1CCN(C(c3ccccc3)c3ccccc3)CC1)n2CCO	-8.5%
O=C(Nc1nnc(-c2ccccc2)o1)c1cccc(S(=O)(=O)N2CCOCC2)c1	-3.8%
CC(C)CN(C(=O)c1cccc(S(=O)(=O)N2CCCCC2)c1)C1CCS(=O)(=O)C1 (centres undefined)	0.16%
O=C(c1cc2cc(F)ccc2[nH]1)N1CCN(c2ccc(F)cc2)CC1	-3.05%
COCCCNC(=O)CNC(=O)c1nn(-c2ccc(OC)cc2)c(=O)c2ccccc12	-4.54%
Cc1csc(=O)n1CC(=O)OCC(=O)N(CC(C)C)c1c(N)n(Cc2ccccc2)c(=O)[nH]c1=O	-4.19%
CCOc1ccccc1C(=O)NCc1ccco1	-1.88%
C=C(C)C(=O)Nc1cccc(C2=NOC3(C2)C[C@H](C(N)=O)N(C(=O)C(c2ccccc2)c2ccccc2)C3)c1 (some centres undefined)	80.5% (active)
O=C(COC(=O)c1ccc(F)cc1F)Nc1ncccn1	39.1%
CN/C(=C\[N+](=O)[O-])NCCSCc1csc(CN(C)C)n1	1.33%
COc1cc(C(=O)OCC(=O)N(CC(C)C)C2CCS(=O)(=O)C2)ccc1OCC(C)C (centres undefined)	-1.87%
O=C(Nc1ccc(-c2nnc(-c3ccccc3)o2)cc1)c1ccc(Br)o1	0.23%
C/C(=N\OCC(=O)O)c1ccc(Cl)cc1	-4.26%
CC(=O)N1CC[n+]2c(-c3ccc([N+](=O)[O-])cc3)csc21	-2.74%
COc1ccc(N2CCN(C(CNS(=O)(=O)c3ccc(C)cc3)c3ccccc3)CC2)cc1 (centres undefined)	-2.82%
